Screening data from PubChem.
MARV entry inh = Marburg virus entry inhibition. Marburg virus pseudotyped entry inhibition, cell reporter. Potency, µM (highest dose often 37.8 µM), for the others: at the highest dose activity change, negative = inhibition, usual class: inhibitors. actives 1.8% (n = 300,000); calls by dose curve; tested in HEK293 cells
HCV inhibitor = inhibitors of hepatitis C virus infection. Potency, µM (series often up to 41.8 µM), for inactives: top-dose activity change, negative = inhibition, hits mostly inhibitors. actives 3.4% (n = 340,000). Huh7.5.1 HCVcc-Cre infection, luciferase reporter, 44 h; active means well fitted inhibition curve with a large enough effect; inconclusive means small, poorly fitted or top-dose-only effect, or another doubt; inactive means no such curve, though single readings can be large or run the other way
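Whole-lifecycle infectious HCVcc-Cre system; cells 1,000/well, compound then virus (~0.5 moi) added 4 h after plating, 44 h culture. Luciferase read 15 sec following 15 min substrate incubation, room temp.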
Vaccinia mCherry = inhibitors of vaccinia virus infection (mCherry reporter signal); Vaccinia virus mCherry reporter infection, fluorescence; Potency, µM (titrated, usually from 36.5 µM), inactives show top-dose activity change, negative = inhibition, most hits filed as inhibitors; actives 0.63% (n = 310,000); calls by dose curve; tested in A549 cells; further: nearly all actives have a fitted effect of over 35% in size
LASV entry inh = Lassa virus entry inhibition; actives 1.2% (n = 300,000); Lassa virus pseudotype entry inhibition, cell reporter; Potency, µM (doses to about 37.9 µM), without a hit: at the top dose activity change, negative = inhibition, hits mostly inhibitors; calls by dose curve; tested in HEK293 cells; further: nearly all actives have a fitted effect of over 50% in size
Vaccinia Venus = inhibitors of vaccinia virus (Venus reporter). Vaccinia virus Venus reporter expression, fluorescence. Potency, µM (series often up to 36.5 µM), for the others: at the highest dose activity change, negative = inhibition, actives largely listed as inhibitors. actives 0.46% (n = 330,000). AID 720580; calls by dose curve; tested in A549 cells; further: nearly all actives have a fitted effect of over 30% in size
FMDV antiviral = blocks foot and mouth disease virus | FMDV antiviral cell-based qHTS | Potency, µM (top dose mostly 57.9 µM), inactives show at the top dose activity change, negative = inhibition, most hits filed as inhibitors | actives 1.2% (n = 410,000) | AID 1159524; calls by dose curve; tested in HEK293T cells; further: read-out not given here; nearly all actives have a fitted effect of over 45% in size
* hit, by the source's call; [ ] = dose if it differs, or a comment. The list is not random: actives were taken first. Their share in the collection is about 5.3%. On the % scale 0 is the no-effect control and ±100 the full control effect; potency means the concentration at half of the fitted maximal effect.

How did Cc1cccc(S(=O)(=O)c2cn(Cc3ccccc3)c3cc(N4CCCCC4C)c(F)cc3c2=O)c1 (centres undefined) do in these assays?
Vaccinia mCherry: -7.1%; LASV entry inh: -22.8%[46.1 µM]; Vaccinia Venus: -20.2%; FMDV antiviral: -6.0%

What do the screens show for `Cc1ccc(CSc2nnc3[nH]c(=O)cc(-c4ccccc4)n23)cc1`?
Vaccinia mCherry: inactive; LASV entry inh: 28.7%[46.1 µM]; Vaccinia Venus: -9.9%; FMDV antiviral: 7.1%

How did CCN(c1ccccc1)S(=O)(=O)c1ccc(OC)c(NC(=O)C2CC2)c1 do in these assays?
HCV inhibitor: -22.9%; FMDV antiviral: -7.7%

What do the screens show for `CCN1C(=O)N/C(=C/c2cc(C)n(Cc3ccccc3)c2C)C1=O`?
MARV entry inh: inconclusive; HCV inhibitor: 10µM*; LASV entry inh: inconclusive; FMDV antiviral: 7.0%

How did C=C1C=C(C(F)F)n2ncc(C(=O)NCc3ccc(Cl)cc3)c2N1 do in these assays?
Vaccinia mCherry: -8.6%; Vaccinia Venus: -19.7%

Results for O=C(OCCN1C(=O)c2cccc3c(N4CCOCC4)ccc(c23)C1=O)c1cccc(Cl)c1 ?
MARV entry inh: inconclusive; HCV inhibitor: 11.2µM*; Vaccinia mCherry: -12.2%; LASV entry inh: inconclusive; Vaccinia Venus: -18.8%; FMDV antiviral: inconclusive

What do the screens show for `O=C(/C=C/c1ccc(Cl)cc1)NCc1cccs1`?
MARV entry inh: -3.5%; HCV inhibitor: -5.6%; Vaccinia mCherry: inactive; LASV entry inh: 5.8µM*; Vaccinia Venus: -17.2%; FMDV antiviral: 4.3%

Results for CCN(CC1CCCO1)C(=O)C1CCN(C2CCN(Cc3ccccc3C)CC2)CC1 (centres undefined) ?
MARV entry inh: -18.8%; HCV inhibitor: inconclusive; Vaccinia mCherry: -2.5%; LASV entry inh: -20.0%; Vaccinia Venus: -9.8%; FMDV antiviral: inconclusive

How did C/C(=N\Nc1cc(N2CCOCC2)nc(C)n1)c1cccc([N+](=O)[O-])c1 do in these assays?
HCV inhibitor: 11.2µM*; FMDV antiviral: inconclusive

Results for Cc1ccc(-c2cc3cccc[n+]3cc2-c2ccc(C)cc2)cc1 ?
MARV entry inh: 3.16µM*; HCV inhibitor: inconclusive; Vaccinia mCherry: -6.5%; LASV entry inh: 6.51µM*; Vaccinia Venus: -21.2%; FMDV antiviral: 39.8µM*

Results for O=S(=O)(c1ccccc1Br)N1CCN(c2nc(-c3cccs3)nc3ccccc23)CC1 ?
Vaccinia mCherry: -12.8%; Vaccinia Venus: -8.9%

Results for Cc1nn(-c2ccccc2)cc1/C=N/NC(N)=S ?
MARV entry inh: -8.1%; HCV inhibitor: -8.5%; Vaccinia mCherry: 11.2µM*; LASV entry inh: 9.1%; Vaccinia Venus: inconclusive; FMDV antiviral: 48.7%

How did Cc1ccc(CNC(=O)C2CCN(S(=O)(=O)c3ccc(F)cc3)CC2)cc1 do in these assays?
MARV entry inh: 9.4%[46.1 µM]; Vaccinia mCherry: -18.4%; LASV entry inh: -2.6%[46.1 µM]; Vaccinia Venus: -9.2%; FMDV antiviral: -19.7%

How did CCCCn1c2ccccc2c2nnc(SCC(=O)Nc3ccc(NC(C)=O)cc3)nc21 do in these assays?
MARV entry inh: -25.4%[46.1 µM]; Vaccinia mCherry: -19.5%; LASV entry inh: -0.3%[46.1 µM]; Vaccinia Venus: -17.9%; FMDV antiviral: 0.4%

What do the screens show for `O=C(CSc1nnc(CNC(=O)C23CC4CC(CC(C4)C2)C3)n1-c1ccc(F)cc1)Nc1ccc(F)cc1`?
MARV entry inh: inconclusive; HCV inhibitor: inconclusive; Vaccinia mCherry: -9.2%; LASV entry inh: -18.1%; Vaccinia Venus: -25.2%; FMDV antiviral: 0.0%

How did Cc1ccc(NC(=O)c2ccco2)c(NC(=O)c2cccs2)c1 do in these assays?
MARV entry inh: 5.5%; HCV inhibitor: 11.2µM*; Vaccinia mCherry: inactive; LASV entry inh: 2.3%; Vaccinia Venus: -18.1%

How did Cc1c(CCOC(=O)CC23CC4CC(CC(C4)C2)C3)sc[n+]1CC(=O)c1ccccc1 do in these assays?
HCV inhibitor: 11.2µM*; FMDV antiviral: inconclusive

Results for CC[n+]1c(C=C2C=C(C)OC(C)=C2)sc2ccccc21 ?
MARV entry inh: inconclusive; HCV inhibitor: 2.51µM*; Vaccinia mCherry: -28.7%; LASV entry inh: 5.01µM*; Vaccinia Venus: 79.3%; FMDV antiviral: inconclusive

How did CCOC(=O)c1c(-c2ccccc2)oc2ccc(O)c(CN(C)C)c12 do in these assays?
MARV entry inh: inconclusive; HCV inhibitor: -29.3%; LASV entry inh: -28.9%; FMDV antiviral: 0.0%

What do the screens show for `Cn1c(SCC(=O)Nc2ccc(F)cc2)nc2c(c1=O)SCC2`?
MARV entry inh: inconclusive; HCV inhibitor: inconclusive; Vaccinia mCherry: -18.0%; LASV entry inh: inconclusive; Vaccinia Venus: -10.9%; FMDV antiviral: 0.0%

How did CCn1c(=N)c(C(=O)NC2CCCCC2)cc2c(=O)n3cc(C)ccc3nc21 do in these assays?
MARV entry inh: 2.3%[46.1 µM]; Vaccinia mCherry: 5.4%; LASV entry inh: -22.8%[46.1 µM]; Vaccinia Venus: -4.2%; FMDV antiviral: 10.6%

Results for CCc1ccccc1NC(=O)C1CCN(c2nn3c(=O)cc(C)nc3s2)CC1 ?
MARV entry inh: -9.0%[46.1 µM]; Vaccinia mCherry: -0.1%; LASV entry inh: 21.1%[46.1 µM]; Vaccinia Venus: -15.2%; FMDV antiviral: 22.5%

What do the screens show for `CCN(CC)C(=O)[C@H]1C[C@H](CC(=O)NCc2ccco2)C(=O)N2CCc3c([nH]c4cc(-c5ccco5)ccc34)[C@]12C`?
HCV inhibitor: inconclusive; Vaccinia mCherry: -9.4%; Vaccinia Venus: inconclusive; FMDV antiviral: -19.6%

What do the screens show for `COc1cc(=O)n2c(c1C(=O)NC(C)c1ccco1)CCN(Cc1cc(C)ccc1C)CC2` (centres undefined)?
Vaccinia mCherry: -8.0%; Vaccinia Venus: 8.0%; FMDV antiviral: -14.6%

How did Cc1ccc(OCC(=O)NNC(=O)C2CCN(c3ncnc4sc(C)c(C)c34)CC2)cc1 do in these assays?
MARV entry inh: -2.1%[46.1 µM]; HCV inhibitor: 1.7%; Vaccinia mCherry: inactive; LASV entry inh: 24.1%; Vaccinia Venus: -15.9%; FMDV antiviral: inconclusive

Results for COc1ccc(N)c2c1C(=O)c1ccccc1C2=O ?
MARV entry inh: 0.3%; HCV inhibitor: inconclusive; Vaccinia mCherry: 77.2%; LASV entry inh: inconclusive; Vaccinia Venus: 94.7%; FMDV antiviral: -5.5%

How did O=C(N/N=C/c1ccc([N+](=O)[O-])o1)c1cc(-c2ccncc2)nc2ccccc12 do in these assays?
MARV entry inh: inconclusive; HCV inhibitor: 10µM*; LASV entry inh: inconclusive; FMDV antiviral: -7.5%

Results for CC(=O)c1c(C)[nH]c(C(=O)Nc2nc(-c3ccc(Cl)cc3)cs2)c1C ?
MARV entry inh: inconclusive; HCV inhibitor: inconclusive; Vaccinia mCherry: -8.4%; LASV entry inh: inconclusive; Vaccinia Venus: -8.3%; FMDV antiviral: inconclusive

How did O=[N+]([O-])c1cccnc1SCc1ccccc1 do in these assays?
HCV inhibitor: 2.9%; FMDV antiviral: 0.0%

What do the screens show for `COc1cc(=O)n2c(c1C(=O)N(C)Cc1nonc1C)CCN(Cc1ccc(F)cc1)CC2`?
Vaccinia mCherry: -13.8%; Vaccinia Venus: -8.4%; FMDV antiviral: -8.8%

Results for Cc1cccc(OCCCC(=O)Nc2ccc(Cl)c(S(=O)(=O)N3CCOCC3)c2)c1 ?
HCV inhibitor: 7.94µM*; FMDV antiviral: inconclusive
